Experimental findings from PubChem BioAssay (EPA / NIEHS) are described below.

Assay [1] is described as follows: ACEA_ER_80hr: ACEA Biosciences xCELLigence Real-Time Cell Analysis on Estrogen Receptor Agonism for Proliferation (AID 2282667; active = hit-call score of the fitted dose curve at least 0.9, where 1 is the maximum). The note with it: T47D proliferation, impedance (xCELLigence), 80 h. The essentials: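 Impedance readout (RT-CES) of T47D proliferation at 80 h post-dose; gain of signal vs DMSO baseline. Compounds: 8 conc, 1:4 serial, top 100 uM final, ≤0.5% DMSO; biological duplicate.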

Assay [2] can be described thus: ATG_CRE_CIS: Attagene CIS-FACTORIAL HepG2 Assay for human cAMP Responsive Element (CRE) binding protein 3 (AID 2282926). The note with it: HepG2 CRE cis-reporter, Attagene multiplexed mRNA; actives raise or lower the signal. In outline:
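Endogenous CRE-binding activity in HepG2 is reported through a cis-regulated transfected reporter. Following a day of exposure, mRNA levels are determined by reverse transcription PCR and fluorescent fragment analysis; fits run in both directions versus DMSO.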

Assay [3] has as its target CCAAT/enhancer-binding protein beta (Homo sapiens) (UniProt P17676). Briefly: ATG_C_EBP_CIS: Attagene CIS-FACTORIAL HepG2 Assay for human CCAAT/Enhancer Binding Protein (C/EBP) beta (AID 2282927). The note with it: HepG2 Attagene cis-factorial transcription factor reporter; actives raise or lower the signal. The essentials: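 Changes in reporter mRNA, rather than exogenous chimeric receptor activity, reflect native C/EBP signalling in transfected HepG2 cells dosed for 24 h; transcripts are detected by RT-PCR and capillary electrophoresis.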

Assay [4] is described as follows: ATG_CMV_CIS: Attagene CIS-FACTORIAL HepG2 Assay for human CMV (Internal Marker) (AID 2282928).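 Also: endpoint acts as a background internal control marker rather than a target.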 The note with it: HepG2 CMV promoter reporter, transcription factor profiling; actives raise or lower the signal. In outline: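 After transient transfection of HepG2 with reporter transcription units driven by cis-regulatory promoters, cells receive test chemical for 24 h. Labeled reporter amplicons, digested with HpaI, are sized and quantified by capillary electrophoresis against DMSO.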

The nature of assay [5]: ATG_DR4_LXR_CIS: Attagene CIS-FACTORIAL HepG2 Assay for human Liver X Receptor (LXR), DR4 submotif (AID 2282929). The note with it: HepG2 Attagene DR4 cis-reporter, mRNA transcription; actives raise or lower the signal. In outline:
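The endpoint is DR4-element-driven reporter transcripts after 24 h chemical exposure of transfected HepG2 cells. These were measured via RT-PCR and capillary electrophoresis, and gain or loss of signal was fitted relative to DMSO controls.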

Assay [6] addresses Aryl hydrocarbon receptor (Homo sapiens) (UniProt P35869). In words: ATG_Ahr_CIS: Attagene CIS-FACTORIAL HepG2 Assay for human Aryl Hydrocarbon Receptor (Ahr) (AID 2282930). The following applies: HepG2 AhR cis-factorial reporter transcription; actives raise or lower the signal. The essentials: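 HepG2, transient MRTU (cis) transfection, 24 h exposure. RNA → cDNA → PCR → 6-FAM primer extension → HpaI 2 h 37 C → CE. Fit: bidirectional, DMSO baseline.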

Assay [7] in a line: ATG_AP_1_CIS: Attagene CIS-FACTORIAL HepG2 Assay for human Activator Protein 1 (AP-1) (AID 2282931). The following applies: HepG2 Attagene cis-factorial AP-1 reporter mRNA; actives raise or lower the signal. The essentials:
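Readout is reporter transcript level from endogenous transcription factor activity, quantified by RT-PCR with fluorescent primer extension and capillary electrophoresis. Transiently transfected HepG2 cells, 24 h exposure. Curves fitted both directions versus DMSO.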

Assay [8] can be described thus: ATG_AP_2_CIS: Attagene CIS-FACTORIAL HepG2 Assay for human Activator Protein 2 (AP-2) (AID 2282932). The following applies: HepG2 AP-2 cis-reporter, Attagene transcription factor profiling; actives raise or lower the signal. In outline: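 Step one: transient transfection of HepG2 with reporter transcription units. Step two: 24 h chemical exposure. Step three: RNA extraction, RT-PCR, labelled fragment analysis by capillary electrophoresis; DMSO serves as baseline.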

The nature of assay [9]: ATG_BRE_CIS: Attagene CIS-FACTORIAL HepG2 Assay for human Bone Morphogenetic Protein (BMP) Response Element (BRE) (AID 2282933). The following applies: HepG2 BMP response element reporter, Attagene transcription factor profiling; actives raise or lower the signal. In outline: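 HepG2 cells transiently transfected with multiplexed cis-element reporter units were dosed with chemical for 24 h. Reporter mRNA was measured by RT-PCR with fluorescent labelling, HpaI digestion and capillary electrophoresis; bidirectional fitting relative to DMSO.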

Assay [10] deals with Retinoic acid receptor alpha (Homo sapiens) (UniProt P10276). In words: ATG_DR5_RAR_CIS: Attagene CIS-FACTORIAL HepG2 Assay for human Retinoic Acid Receptor Alpha (RARE), DR5 submotif (AID 2282934). The note with it: HepG2 Attagene cis-factorial RARE DR5 reporter, mRNA; actives raise or lower the signal. The essentials:
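HepG2, transient cis-reporter transfection, 24 h exposure. mRNA readout: RT-PCR, FAM label, HpaI cut, capillary electrophoresis. DMSO baseline, gain/loss fitting.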

For assay [11], the target named is Transcription factor E2F1 (Homo sapiens) (UniProt Q01094). Briefly: ATG_E2F_CIS: Attagene CIS-FACTORIAL HepG2 Assay for human E2F Transcription Factor 1 (AID 2282935). The note with it: HepG2 Attagene cis-reporter, E2F reporter RNA transcripts; actives raise or lower the signal. The essentials: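 Total RNA from 24 h-treated, reporter-transfected HepG2 cells undergoes DNase I treatment, oligo(dT) reverse transcription, PCR and 6-FAM primer extension before capillary electrophoresis.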
Chain of Transcription factor E2F1 (Homo sapiens) (Q01094 whole entry, looked up): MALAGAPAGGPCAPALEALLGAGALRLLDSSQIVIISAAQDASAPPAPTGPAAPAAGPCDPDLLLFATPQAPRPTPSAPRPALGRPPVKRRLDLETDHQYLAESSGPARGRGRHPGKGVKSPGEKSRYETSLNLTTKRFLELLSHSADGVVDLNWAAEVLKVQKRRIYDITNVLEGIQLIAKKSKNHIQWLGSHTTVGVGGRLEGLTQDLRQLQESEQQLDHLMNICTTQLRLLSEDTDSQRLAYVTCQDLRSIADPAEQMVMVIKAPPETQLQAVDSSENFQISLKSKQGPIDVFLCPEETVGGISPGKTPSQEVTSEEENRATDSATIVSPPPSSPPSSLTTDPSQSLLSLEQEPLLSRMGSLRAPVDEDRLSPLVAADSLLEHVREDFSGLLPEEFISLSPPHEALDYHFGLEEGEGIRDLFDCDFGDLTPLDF

Assay [12] is described as follows: ATG_E_Box_CIS: Attagene CIS-FACTORIAL HepG2 Assay for human Enhancer Box (E-box) (AID 2282936). The note with it: HepG2 E-box cis-reporter transcription, actives raise or lower the signal. The essentials: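 DMSO served as negative control and baseline for bidirectional fitting. Human hepatoma HepG2 cells, transiently transfected with cis-reporter constructs, were dosed 24 h; reporter mRNA read by RT-PCR and capillary electrophoresis.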

The nature of assay [13]: ATG_M_61_CIS: Attagene CIS-FACTORIAL HepG2 Assay for M61 Transcription Factor (Internal Marker) (AID 2282937). The note with it: HepG2 Attagene CIS-FACTORIAL M61 internal marker reporter; actives raise or lower the signal. In outline:
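Readout is reporter mRNA by RT-PCR, fluorescent primer extension and capillary electrophoresis, with gain or loss fitted relative to DMSO. Transfected HepG2 cells carrying endogenous-TF-driven cis reporters were exposed to chemicals for 24 hours.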

A short description of assay [14]: ATG_EGR_CIS: Attagene CIS-FACTORIAL HepG2 Assay for human Early Growth Response 1 (EGR1) (AID 2282938). The note with it: HepG2 Attagene CIS-FACTORIAL EGR reporter mRNA; actives raise or lower the signal. The essentials:
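After 24 h compound exposure, RNA from reporter-transfected HepG2 cells was reverse-transcribed, PCR-amplified, fluorescently labelled and resolved by capillary electrophoresis. EGR1 reporter transcript changes, up or down, were fitted against DMSO, reflecting endogenous transcription-factor activity.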

Assay [15] is described as follows: ATG_M_19_CIS: Attagene CIS-FACTORIAL HepG2 Assay for M19 Transcription Factor (Internal Marker) (AID 2282939). The following applies: HepG2 Attagene CIS-FACTORIAL M19 internal marker reporter; actives raise or lower the signal. In outline:
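HepG2 cells transiently transfected with cis-regulated multiple reporter transcription units were dosed for 24 h; reporter mRNA was quantified by RT-PCR, 6-FAM primer-extension labelling, HpaI digestion and capillary electrophoresis, with bidirectional fitting against DMSO baseline.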

The nature of assay [16]: ATG_ERE_CIS: Attagene CIS-FACTORIAL HepG2 Assay for Estrogen Response Element (ERE) (AID 2282940). The note with it: HepG2 ERE cis-reporter, Attagene RNA transcript; actives raise or lower the signal. The essentials:
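HepG2 cells transiently transfected with cis-promoter-driven multiplexed reporter transcription units report endogenous TF activity. After 24 h compound exposure, reporter mRNA is quantified by RT-PCR with capillary electrophoresis fluorescence; bidirectional fitting versus DMSO baseline.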

Assay [17] can be described thus: ATG_Ets_CIS: Attagene CIS-FACTORIAL HepG2 Assay for human Erythroblast Transformation Specific (ETS) (AID 2282941). The note with it: HepG2 ETS cis-reporter transcription, actives raise or lower the signal. The essentials: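 Human HepG2 hepatoma cells were transiently transfected with promoter-driven reporter constructs and treated for 24 hours. Reporter transcripts were quantified by RT-PCR with fluorescent primer extension; bidirectional curve fitting used DMSO as reference.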

Assay [18] addresses Hepatocyte nuclear factor 3-beta (Homo sapiens) (UniProt Q9Y261). Briefly: ATG_FoxA2_CIS: Attagene CIS-FACTORIAL HepG2 Assay for human Forkhead box A2 (FOXA2) (AID 2282942). The following applies: HepG2 cis-reporter transcription factor activity, 24 h; actives raise or lower the signal. In outline:
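Endogenous transcription factor activity is captured via cis-element-driven reporter transcripts in transfected HepG2. Total RNA taken at 24 h post-dosing; labelled RT-PCR products resolved by capillary electrophoresis. Gain or loss fitted versus DMSO.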

The nature of assay [19]: ATG_FoxO_CIS: Attagene CIS-FACTORIAL HepG2 Assay for human Forkhead box O (FoxO) (AID 2282943). The note with it: HepG2 Attagene cis-reporter, FoxO element, mRNA; actives raise or lower the signal. The essentials: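 Human hepatoma HepG2 cells carry transiently introduced reporter transcription units controlled by cis promoter elements. Chemical treatment lasted 24 h, and mRNA signal was compared with DMSO.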

Assay [20] can be described thus: ATG_GATA_CIS: Attagene CIS-FACTORIAL HepG2 Assay for human GATA Binding Protein (AID 2282944). The note with it: HepG2 GATA cis-element reporter, Attagene multiplex mRNA; actives raise or lower the signal. In outline:
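HepG2 cells transiently transfected with multiplexed cis-element reporter units reflecting endogenous transcription factor activity; reporter mRNA measured after 24 h dosing by RT-PCR, 6-FAM labeling, HpaI digestion and capillary electrophoresis. Bidirectional fitting versus DMSO baseline.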

Records with an inconclusive call do not appear. Calls of active or inactive are those of the source. The calls were made as follows, unless noted: active = hit-call score of the fitted dose curve at least 0.9, where 1 is the maximum; inactive = score below 0.9.

Chain of CCAAT/enhancer-binding protein beta (Homo sapiens) (P17676 whole entry, looked up): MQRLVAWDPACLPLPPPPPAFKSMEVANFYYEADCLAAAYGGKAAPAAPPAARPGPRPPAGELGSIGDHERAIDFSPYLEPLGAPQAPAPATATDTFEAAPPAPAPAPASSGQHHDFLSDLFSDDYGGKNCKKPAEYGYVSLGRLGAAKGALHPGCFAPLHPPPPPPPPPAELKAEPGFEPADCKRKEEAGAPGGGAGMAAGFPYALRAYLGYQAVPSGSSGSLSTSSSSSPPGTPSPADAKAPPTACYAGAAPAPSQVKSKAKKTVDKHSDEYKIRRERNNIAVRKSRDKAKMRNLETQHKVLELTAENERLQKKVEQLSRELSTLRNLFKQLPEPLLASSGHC
Chain of Retinoic acid receptor alpha (Homo sapiens) (P10276 whole entry, looked up): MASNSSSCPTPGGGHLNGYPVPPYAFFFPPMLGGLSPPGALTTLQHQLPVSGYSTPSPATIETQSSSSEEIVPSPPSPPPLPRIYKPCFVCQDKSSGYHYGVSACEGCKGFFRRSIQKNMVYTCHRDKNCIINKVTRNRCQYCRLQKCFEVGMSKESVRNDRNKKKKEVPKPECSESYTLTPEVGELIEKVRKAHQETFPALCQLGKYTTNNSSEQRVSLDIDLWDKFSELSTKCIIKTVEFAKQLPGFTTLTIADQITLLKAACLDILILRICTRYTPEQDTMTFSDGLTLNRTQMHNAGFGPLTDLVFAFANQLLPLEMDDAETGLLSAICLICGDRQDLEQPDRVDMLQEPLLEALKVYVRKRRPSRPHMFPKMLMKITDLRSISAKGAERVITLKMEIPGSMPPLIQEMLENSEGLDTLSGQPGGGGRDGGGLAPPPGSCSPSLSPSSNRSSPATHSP
Chain of Hepatocyte nuclear factor 3-beta (Homo sapiens) (Q9Y261 whole entry, looked up): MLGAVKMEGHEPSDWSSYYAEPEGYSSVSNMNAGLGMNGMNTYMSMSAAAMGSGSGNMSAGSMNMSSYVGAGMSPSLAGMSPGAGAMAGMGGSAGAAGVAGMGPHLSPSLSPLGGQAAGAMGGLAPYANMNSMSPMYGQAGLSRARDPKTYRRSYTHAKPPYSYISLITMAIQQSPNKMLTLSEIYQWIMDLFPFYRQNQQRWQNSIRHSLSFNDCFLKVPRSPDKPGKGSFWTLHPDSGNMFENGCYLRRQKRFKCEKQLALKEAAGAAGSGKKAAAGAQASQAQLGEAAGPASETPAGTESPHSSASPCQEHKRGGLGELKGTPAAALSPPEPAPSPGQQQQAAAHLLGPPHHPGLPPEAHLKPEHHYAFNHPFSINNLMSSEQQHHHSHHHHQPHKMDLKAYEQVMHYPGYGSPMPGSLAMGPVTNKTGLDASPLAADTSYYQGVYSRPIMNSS
Chain of Aryl hydrocarbon receptor (Homo sapiens) (P35869 whole entry, looked up): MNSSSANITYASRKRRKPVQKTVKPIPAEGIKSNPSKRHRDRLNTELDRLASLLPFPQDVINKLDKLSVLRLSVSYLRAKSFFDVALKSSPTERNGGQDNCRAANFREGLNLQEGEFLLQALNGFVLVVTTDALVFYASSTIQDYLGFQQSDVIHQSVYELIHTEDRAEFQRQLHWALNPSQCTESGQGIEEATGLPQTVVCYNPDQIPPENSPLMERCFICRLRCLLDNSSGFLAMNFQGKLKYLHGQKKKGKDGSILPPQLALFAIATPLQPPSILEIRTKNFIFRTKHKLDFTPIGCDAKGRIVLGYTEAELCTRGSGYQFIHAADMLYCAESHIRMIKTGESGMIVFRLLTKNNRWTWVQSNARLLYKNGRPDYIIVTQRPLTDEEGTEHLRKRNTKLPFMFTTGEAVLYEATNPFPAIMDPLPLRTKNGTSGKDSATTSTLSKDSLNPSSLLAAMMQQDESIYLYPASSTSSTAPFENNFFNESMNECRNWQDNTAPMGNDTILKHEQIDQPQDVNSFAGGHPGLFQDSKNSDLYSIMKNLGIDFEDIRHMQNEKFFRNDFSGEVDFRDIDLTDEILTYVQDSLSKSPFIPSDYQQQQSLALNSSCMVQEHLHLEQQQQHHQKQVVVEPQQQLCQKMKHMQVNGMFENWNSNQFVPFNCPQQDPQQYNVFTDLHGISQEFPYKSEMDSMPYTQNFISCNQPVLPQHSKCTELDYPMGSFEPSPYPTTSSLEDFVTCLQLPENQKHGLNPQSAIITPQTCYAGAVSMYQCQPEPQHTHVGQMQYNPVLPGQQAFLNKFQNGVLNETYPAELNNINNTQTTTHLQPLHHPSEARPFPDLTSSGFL

For `CC1=CC2C3C=CC(C3)C2C1C` (centres undefined), the compound was called inactive in assay [1], in [2], in [4], in assay [5], in assay [6] and in assay [7]. The result in assay [8], in [9], in assay [10], in assay [12], in [13] and in [14] was inactive. Moreover, the result in [15], in [16], in assay [17], in [18], in [19] and in assay [20] was inactive. In addition, the AC50 in assay [3] is 100 µM (active); in assay [11] it was 29.9 µM (active).
Turning to `Cc1cc(O)c(C(C)(C)C)cc1C(C)(C)C`, the outcome in assay [1], in assay [2], in assay [3], in assay [6], in assay [8] and in assay [9] was inactive. The compound was called inactive in assay [10], in [11], in assay [13], in assay [14], in assay [15] and in assay [16]. The result in assay [17], in assay [18], in assay [19] and in assay [20] was inactive. In addition, the AC50 in assay [4] is 9.14 µM (active); in assay [7], 11.1 µM (active); in assay [12], 13.9 µM (active).
For the compound `CCOC(=O)C1CC(=O)C(=C(O)C2CC2)C(=O)C1` (centres undefined), the compound was classed as inactive in assay [1], in [2], in assay [3], in assay [4], in assay [5] and in assay [6]. The result in assay [7], in assay [8], in assay [9], in assay [10], in assay [11] and in assay [12] was inactive. Moreover, the call in assay [13], in assay [14], in [15], in assay [16], in assay [17] and in assay [18] was inactive. Besides, the compound was classed as inactive in assay [19] and in assay [20].
